We go through eight compounds from PubChem BioAssay.

Active and inactive are the calls of the source.

Test [1] is described as follows: probe aLefty2 binding to arrayed compounds – biochemical, biotinylated probe, 635/667 nm fluorescence, primary screen (AID 1094).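 Also: score merges spot fluorescence near 667 nm with spot signal-to-noise ratio.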 Particulars: small-molecule microarray, higher = more signal.
Test [2] has as its system Noggin (protein binding on small-molecule microarray). In words: small molecules binding Noggin protein – biochemical, 635/667 nm fluorescence, primary screen (AID 1095).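 Also: score merges 667 nm feature fluorescence with signal to noise over triplicate slides.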 Particulars: 635 nm fluorescence, higher = more signal.
In test [3] the target is Neurogenic locus notch homolog protein 3 (Homo sapiens) (UniProt Q9UM47). In words: small molecules binding NOTCH3 protein – biochemical, 635/667 nm fluorescence, primary screen (AID 1096). Particulars: small-molecule microarray, 635 nm fluorescence, higher = more signal.
Test [4] is described as follows: probe aEGFR binding to arrayed compounds – biochemical, biotinylated probe, 635/667 nm fluorescence, primary screen (AID 1097).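 Also: probe is a biotinylated anti-EGFR antibody binding compounds printed on slides; score combines fluorescence near 667 nm and signal to noise of each spot.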 Particulars: small-molecule microarray, higher = more signal.
For test [5], the system named is Plasmodium falciparum Sir2 (PF13_0152, Sir2A). As to the kind of experiment: Plasmodium falciparum Sir2A binding compounds – biochemical, small-molecule microarray, 635 nm fluorescence, primary screen (AID 1098).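 Also: score merges spot fluorescence intensity with its signal-to-noise ratio.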 Particulars: fluorescence 635 nm, higher = more signal.
Test [6] can be described thus: probe aDKK1 binding to arrayed compounds – biochemical, biotinylated probe, 635/667 nm fluorescence, primary screen (AID 1099).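 Also: score merges 667nm spot fluorescence with signal to noise across triplicate slides.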 Particulars: small-molecule microarray, higher = more signal.
The nature of test [7]: probe aCHRDL2 binding to arrayed compounds – biochemical, biotinylated probe, 635/667 nm fluorescence, primary screen (AID 1100). Particulars: small-molecule microarray, higher = more signal.
Test [8] can be described thus: change in splice reporter luminescence, either direction, cell-based, HEK293, spliceosome inhibition project, primary screen (AID 1101).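 Also: HEK293 cells carrying a splicing-competent luciferase reporter gene; test concentration not given here.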 The conditions noted are these: HEK293 splicing luciferase reporter, 24 h, higher = more signal, called active from +8 up or from −8 down. Background: Reporter assays use an easily measured gene product as a stand-in for the process of interest.

In test [9] the target is Fibroblast growth factor 10 (Homo sapiens) (UniProt O15520). As to the kind of experiment: compounds binding fibroblast growth factor 10 – biochemical, small-molecule microarray, 635 nm fluorescence, primary screen (AID 1102). The conditions noted are these: FGF10 binding, fluorescence 635 nm, higher = more signal.
In test [10] the test system is glycogen synthase kinase-3 (GSK3A per assay name; protocol says GSK3B). As to the kind of experiment: compounds binding glycogen synthase kinase-3 – biochemical, small-molecule microarray, 635 nm fluorescence, GSK3A, primary screen (AID 1103). Also: the record names both GSK3A and GSK3B. The conditions noted are these: fluorescence 635 nm, higher = more signal.
For test [11], the target named is Epidermal growth factor receptor (Homo sapiens) (UniProt P00533). As to the kind of experiment: compounds binding epidermal growth factor receptor – biochemical, small-molecule microarray, 635 nm fluorescence, primary screen (AID 1104).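 Also: score merges 667 nm emission intensity with spot signal to noise over triplicate slides.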 Particulars: EGFR binding, higher = more signal.
Test [12] addresses Follistatin-related protein 3 (Homo sapiens) (UniProt O95633). In words: compounds binding follistatin-related protein 3 – biochemical, small-molecule microarray, 635 nm fluorescence, primary screen (AID 1105).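 Also: score merges emission near 667 nm and signal to noise per printed spot across three slides.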 The conditions noted are these: FSTL3 binding, higher = more signal.
For test [13], the target named is Dickkopf-related protein 1 (Homo sapiens) (UniProt O94907). In words: small molecules binding DKK1 protein – biochemical, small-molecule microarray, 635 nm fluorescence scan, primary screen (AID 1106).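 Also: score merges emission near 667 nm with signal to noise over three replicate slides.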 The conditions noted are these: higher = more signal.
Test [14] relates to Inhibin beta A chain (activin A). In words: small molecules binding activin A – biochemical, small-molecule microarray, 635 nm fluorescence scan, primary screen (AID 1107).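 Also: mouse activin A protein probed at 4.33 µg/mL on printed slides; score merges bound-protein fluorescence near 667 nm with spot signal-to-noise.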 The conditions noted are these: INHBA, higher = more signal.
Test [15] concerns Human papillomavirus type 1a protein E7 (residues 44-93). As to the kind of experiment: small molecules binding HPV E7 44-93 – biochemical, small-molecule microarray, residues 44-93, 635 nm fluorescence, primary screen (AID 1108).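 Also: E7 fragment applied at 1 µg/mL in TBST for 1 h at 4 C; score combines spot fluorescence with its signal to noise ratio.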 Particulars: fluorescence 635 nm, higher = more signal.
Test [16] in a line: hepatitis C replication reporter changes, two-sided – Huh7 cells, luciferase reporter, HCV replication inhibitor project, primary screen (AID 1109).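 Also: huh7 hepatoma cells harbouring a luciferase neomycin HCV replicon reporter; luciferase luminescence as measure of HCV replicon replication; test concentration not given here.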 The conditions noted are these: Huh7 HCV replicon luciferase reporter, 48 h; higher = more signal.
Test [17] has as its target Left-right determination factor 2 (Homo sapiens) (UniProt O00292). As to the kind of experiment: small molecules binding LEFTY2 protein – biochemical, small-molecule microarray, 635 nm fluorescence scan, primary screen (AID 1110). Particulars: higher = more signal.
Test [18] has as its target Calmodulin-1 (Homo sapiens) (UniProt P0DP23). In words: small molecules binding calmodulin-1 with EGTA – biochemical, small-molecule microarray, Cy5-labelled CALM1, profiling panel (AID 1111).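 Also: labelled calmodulin applied in Tris saline Tween buffer holding calcium plus EGTA and DTT.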 The conditions noted are these: Cy5-CALM1 binding fluorescence, higher = more signal.
Test [19] shares this target. In words: small molecules binding Ca-loaded calmodulin-1 – biochemical, small-molecule microarray, Cy5-labelled CALM1, plus calcium, artefact control for SMM control-protein annotation, profiling panel (AID 1112).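 Also: score merges spot fluorescence with signal to noise from triplicate slides.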 Particulars: Cy5-CALM1 binding fluorescence, higher = more signal.
Test [20] can be described thus: probe aWnt5a binding to arrayed compounds – biochemical, biotinylated probe, 635/667 nm fluorescence, primary screen (AID 1113).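 Also: score merges 667 nm fluorescence intensity with signal-to-noise per printed feature.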 The conditions noted are these: small-molecule microarray, higher = more signal.

Epidermal growth factor receptor (Homo sapiens), sequence (P00533 whole entry, looked up): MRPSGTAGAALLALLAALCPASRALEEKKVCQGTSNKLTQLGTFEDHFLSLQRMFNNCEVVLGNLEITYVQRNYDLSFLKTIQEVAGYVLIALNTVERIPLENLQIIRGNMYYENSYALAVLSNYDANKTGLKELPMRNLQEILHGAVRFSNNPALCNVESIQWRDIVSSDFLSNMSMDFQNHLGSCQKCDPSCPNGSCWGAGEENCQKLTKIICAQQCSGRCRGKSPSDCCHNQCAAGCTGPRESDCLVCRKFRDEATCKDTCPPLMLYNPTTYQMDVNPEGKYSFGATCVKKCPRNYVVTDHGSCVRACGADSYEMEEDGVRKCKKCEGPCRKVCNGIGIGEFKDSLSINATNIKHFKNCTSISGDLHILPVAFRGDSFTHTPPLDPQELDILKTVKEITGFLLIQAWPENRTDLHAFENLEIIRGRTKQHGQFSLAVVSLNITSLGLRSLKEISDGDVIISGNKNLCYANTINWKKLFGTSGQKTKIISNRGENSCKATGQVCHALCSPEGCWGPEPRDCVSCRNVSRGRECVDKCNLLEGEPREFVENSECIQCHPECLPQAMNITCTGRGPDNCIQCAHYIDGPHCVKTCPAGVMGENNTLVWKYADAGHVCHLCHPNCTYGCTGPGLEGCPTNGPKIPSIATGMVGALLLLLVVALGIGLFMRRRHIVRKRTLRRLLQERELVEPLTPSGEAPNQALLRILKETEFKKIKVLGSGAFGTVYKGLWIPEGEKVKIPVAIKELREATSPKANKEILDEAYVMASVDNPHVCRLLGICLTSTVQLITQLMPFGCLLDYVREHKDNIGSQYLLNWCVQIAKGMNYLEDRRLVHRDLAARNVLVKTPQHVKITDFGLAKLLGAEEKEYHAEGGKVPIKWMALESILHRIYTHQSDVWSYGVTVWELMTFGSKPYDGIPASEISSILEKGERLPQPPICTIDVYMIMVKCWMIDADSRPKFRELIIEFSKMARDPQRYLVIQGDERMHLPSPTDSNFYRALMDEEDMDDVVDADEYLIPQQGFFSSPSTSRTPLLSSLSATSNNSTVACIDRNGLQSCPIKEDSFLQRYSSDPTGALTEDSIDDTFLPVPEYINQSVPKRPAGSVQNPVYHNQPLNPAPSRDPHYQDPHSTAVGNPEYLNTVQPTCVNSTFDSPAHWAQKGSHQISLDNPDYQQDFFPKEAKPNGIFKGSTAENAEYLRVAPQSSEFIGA
Neurogenic locus notch homolog protein 3 (Homo sapiens), sequence (Q9UM47 whole entry, looked up): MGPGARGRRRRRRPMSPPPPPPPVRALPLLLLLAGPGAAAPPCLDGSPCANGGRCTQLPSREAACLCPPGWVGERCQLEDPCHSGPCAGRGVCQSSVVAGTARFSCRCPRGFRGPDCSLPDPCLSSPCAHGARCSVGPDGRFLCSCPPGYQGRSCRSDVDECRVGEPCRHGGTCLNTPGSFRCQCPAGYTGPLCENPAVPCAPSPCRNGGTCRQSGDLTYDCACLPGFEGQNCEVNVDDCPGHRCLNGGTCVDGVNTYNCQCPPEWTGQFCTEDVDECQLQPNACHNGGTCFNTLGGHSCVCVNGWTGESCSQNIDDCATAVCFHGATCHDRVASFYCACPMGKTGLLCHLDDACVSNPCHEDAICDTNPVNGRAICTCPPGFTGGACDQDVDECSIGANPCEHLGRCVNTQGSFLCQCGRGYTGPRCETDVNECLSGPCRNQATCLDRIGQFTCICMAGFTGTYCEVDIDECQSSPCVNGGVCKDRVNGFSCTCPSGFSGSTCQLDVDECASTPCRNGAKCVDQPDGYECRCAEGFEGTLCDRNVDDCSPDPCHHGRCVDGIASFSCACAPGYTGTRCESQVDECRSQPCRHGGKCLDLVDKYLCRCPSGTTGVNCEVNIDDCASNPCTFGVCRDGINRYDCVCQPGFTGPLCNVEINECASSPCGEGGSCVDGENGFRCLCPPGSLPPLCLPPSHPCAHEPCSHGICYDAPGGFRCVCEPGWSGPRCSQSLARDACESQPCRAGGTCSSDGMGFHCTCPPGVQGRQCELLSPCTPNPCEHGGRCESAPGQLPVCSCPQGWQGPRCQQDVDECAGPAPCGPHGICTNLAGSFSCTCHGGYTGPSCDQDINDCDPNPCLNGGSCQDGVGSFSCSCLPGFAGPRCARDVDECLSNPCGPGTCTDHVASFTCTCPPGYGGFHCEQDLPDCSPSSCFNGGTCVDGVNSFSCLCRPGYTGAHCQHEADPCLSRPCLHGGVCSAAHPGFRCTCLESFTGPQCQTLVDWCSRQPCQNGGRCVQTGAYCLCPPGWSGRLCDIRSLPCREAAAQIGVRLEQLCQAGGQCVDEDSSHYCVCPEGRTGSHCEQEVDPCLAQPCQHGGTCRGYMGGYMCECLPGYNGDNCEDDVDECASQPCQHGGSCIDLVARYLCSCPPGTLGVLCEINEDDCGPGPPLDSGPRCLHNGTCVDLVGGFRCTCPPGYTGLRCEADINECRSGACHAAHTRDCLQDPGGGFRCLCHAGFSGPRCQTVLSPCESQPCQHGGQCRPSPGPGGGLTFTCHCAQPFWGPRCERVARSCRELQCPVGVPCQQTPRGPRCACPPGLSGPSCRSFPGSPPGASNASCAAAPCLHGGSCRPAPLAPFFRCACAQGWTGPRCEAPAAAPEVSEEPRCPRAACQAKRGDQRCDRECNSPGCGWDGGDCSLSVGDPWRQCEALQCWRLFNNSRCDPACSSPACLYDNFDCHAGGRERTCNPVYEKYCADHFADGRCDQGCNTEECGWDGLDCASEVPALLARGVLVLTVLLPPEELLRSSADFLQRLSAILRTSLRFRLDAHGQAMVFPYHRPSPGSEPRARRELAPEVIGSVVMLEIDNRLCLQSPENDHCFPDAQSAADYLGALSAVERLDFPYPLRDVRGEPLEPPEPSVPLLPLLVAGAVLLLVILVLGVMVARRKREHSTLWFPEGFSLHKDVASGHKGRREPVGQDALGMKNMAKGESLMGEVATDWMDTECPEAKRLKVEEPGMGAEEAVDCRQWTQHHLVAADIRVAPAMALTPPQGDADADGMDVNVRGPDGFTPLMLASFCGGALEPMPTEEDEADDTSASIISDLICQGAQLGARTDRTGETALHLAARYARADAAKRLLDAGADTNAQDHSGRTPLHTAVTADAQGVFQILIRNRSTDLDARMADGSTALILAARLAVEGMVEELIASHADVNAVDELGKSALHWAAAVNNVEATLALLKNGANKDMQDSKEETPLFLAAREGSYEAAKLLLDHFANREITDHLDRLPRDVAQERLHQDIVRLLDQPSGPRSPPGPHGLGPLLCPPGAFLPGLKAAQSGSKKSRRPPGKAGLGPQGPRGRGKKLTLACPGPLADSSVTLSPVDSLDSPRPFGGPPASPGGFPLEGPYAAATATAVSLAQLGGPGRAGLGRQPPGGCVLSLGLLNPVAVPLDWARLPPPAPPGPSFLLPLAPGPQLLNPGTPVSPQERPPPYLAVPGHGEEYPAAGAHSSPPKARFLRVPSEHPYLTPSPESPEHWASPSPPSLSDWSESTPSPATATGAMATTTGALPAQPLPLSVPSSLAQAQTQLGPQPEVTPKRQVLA
Dickkopf-related protein 1 (Homo sapiens), sequence (O94907 whole entry, looked up): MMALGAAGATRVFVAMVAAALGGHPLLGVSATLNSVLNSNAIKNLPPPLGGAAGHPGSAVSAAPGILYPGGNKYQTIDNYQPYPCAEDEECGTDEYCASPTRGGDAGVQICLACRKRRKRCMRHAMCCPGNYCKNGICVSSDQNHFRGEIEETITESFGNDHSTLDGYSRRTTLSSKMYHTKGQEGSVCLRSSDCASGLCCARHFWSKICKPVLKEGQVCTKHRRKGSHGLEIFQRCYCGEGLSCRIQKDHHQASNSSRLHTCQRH
Fibroblast growth factor 10 (Homo sapiens), sequence (O15520 whole entry, looked up): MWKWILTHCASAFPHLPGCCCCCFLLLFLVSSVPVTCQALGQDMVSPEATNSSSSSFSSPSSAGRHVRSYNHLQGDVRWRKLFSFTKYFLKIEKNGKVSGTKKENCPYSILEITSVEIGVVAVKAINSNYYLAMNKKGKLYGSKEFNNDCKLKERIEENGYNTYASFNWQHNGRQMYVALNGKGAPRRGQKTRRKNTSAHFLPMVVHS
Follistatin-related protein 3 (Homo sapiens), sequence (O95633 whole entry, looked up): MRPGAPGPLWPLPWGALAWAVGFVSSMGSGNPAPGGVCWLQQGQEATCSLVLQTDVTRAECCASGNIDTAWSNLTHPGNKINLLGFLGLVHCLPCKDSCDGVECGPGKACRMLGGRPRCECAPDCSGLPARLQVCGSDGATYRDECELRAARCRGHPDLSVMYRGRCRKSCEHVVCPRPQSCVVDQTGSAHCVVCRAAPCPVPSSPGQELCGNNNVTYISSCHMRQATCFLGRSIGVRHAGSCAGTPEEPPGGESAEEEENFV
Left-right determination factor 2 (Homo sapiens), sequence (O00292 whole entry, looked up): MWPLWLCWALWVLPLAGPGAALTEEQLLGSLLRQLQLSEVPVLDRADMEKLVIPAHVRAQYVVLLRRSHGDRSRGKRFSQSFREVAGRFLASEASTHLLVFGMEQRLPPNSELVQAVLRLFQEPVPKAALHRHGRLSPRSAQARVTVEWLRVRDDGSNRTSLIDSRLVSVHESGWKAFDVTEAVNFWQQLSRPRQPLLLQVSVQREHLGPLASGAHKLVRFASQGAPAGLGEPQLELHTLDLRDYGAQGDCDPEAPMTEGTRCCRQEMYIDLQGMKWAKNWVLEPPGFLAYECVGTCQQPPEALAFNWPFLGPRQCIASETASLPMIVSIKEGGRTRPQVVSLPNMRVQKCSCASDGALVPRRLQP

For the compound `C/C=C/[C@@H](CCn1cc(CCO[Si](C(C)C)(C(C)C)C(C)C)nn1)[Si](C)(C)c1ccc(OC)cc1`, the composite z-score was -0.275 in [1]; -1.15 in test [2]; -3.03 in test [3]; -0.406 in test [4]; -0.82 in test [5]; -0.941 in test [6]. Besides, the composite z-score in [7] is -0.34; in [9], -1.03; in test [10], -0.918; in test [11], -2.01; in test [12], -1.72; in test [13] it was -1.03. The composite z-score in test [14] was 1.01; in [15], -0.77; in [17], -0.426; in test [18] it was -2.98; in [19], -2.87; in test [20], -0.182. Besides, the z-score was -2.83 (inactive) in test [8] and -0.918 in [16].

For `C=C(C(=O)CC[C@H](OC(C)=O)c1ccc(CO)o1)C(C)C`, the composite z-score in test [1] is -0.127; in [2], 0.512; in test [3] it was -0.654; in test [4], -0.181; in test [5], 1.73; in test [6], -0.272. In addition, the composite z-score in test [7] is -0.476; in test [9] it was 0.0843; in [10], 0.626; in [11] it was -0.986; in [12], -0.144; in test [13], 0.24. The composite z-score in [14] was 0.0011; in test [15], -0.559; in [17] it was -0.586; in test [18], -0.579; in test [19], -0.758; in test [20] it was -0.096. The values for the z-score in [8] and in test [16] were -1.4 (inactive) and -1.52, respectively.

`[N-]=[N+]=NCc1ccccc1C[C@]1(C(=O)NCc2ccccc2)N=C(c2ccc(OCCCO)cc2)O[C@H]1c1ccccc1`: the composite z-score in test [1] was 0.52; in test [2] it was -0.577; in [3] it was 0.224; in test [4], 0.1; in test [5], 1.01; in test [6], 1.51. The composite z-score in [7] was 1.28; in test [9], 0.19; in test [10], -0.516; in test [11], -0.864; in [12] it was -0.565; in [13], -1.03. Also, the composite z-score was 0.928 in test [14]; 0.508 in test [15]; -0.941 in [17]; 1.82 in test [18]; 1.36 in [19]; 0.108 in test [20]. Also, the z-score in test [8] is 0.359 (inactive); in [16], -1.95.

Regarding `COC(=O)[C@@]1(CCC(=O)OC(C)(C)C)COC(c2ccc(OCCCO)cc2)=N1`, the composite z-score in [1] was 0.0399; in test [2], -1.99; in test [3], -1.84; in [4], -0.36; in [5], -1.07; in test [6], 0.623. In addition, the composite z-score in test [7] was 1.18; in test [9] it was -1.2; in test [10], -1.19; in test [11], -1.82; in test [12] it was -2.47; in [13], -2.17. In addition, the composite z-score was -0.0726 in test [14]; -1.42 in [15]; -1.57 in test [17]; -0.683 in test [18]; 0.674 in test [19]; -0.197 in test [20]. The z-score in test [8] was -0.493 (inactive); in test [16] it was 0.136.

As for `CCCCCCC#C[Si](O[C@H](c1ccccc1)c1cn(Cc2ccccc2)nn1)(C(C)C)C(C)C`, the composite z-score was -0.0153 in [1]; 0.977 in [2]; 0.6 in test [3]; 0.0334 in [4]; -0.068 in test [5]; -0.0783 in test [6]. The composite z-score in test [7] was -0.14; in test [9] it was 0.232; in test [10], 0.305; in test [11], 0.302; in test [12], 0.388; in test [13] it was 0.279. For the same compound, the composite z-score in test [14] was 0.403; in test [15], 0.382; in [17], 0.367; in test [18] it was -0.0092; in [19], 0.716; in test [20] it was -0.151. In addition, the z-score in [8] was -1.51 (inactive); in test [16] it was -1.93.

With `COc1c(C)cc(-c2cc3c(c(CCc4ccccc4)n2)[Si](C(C)C)(C(C)C)OC3)cc1C`, the composite z-score in [1] is -0.0866; in [2], 0.288; in [3], 0.34; in test [4] it was 0.0068; in test [5], -0.615; in test [6], 0.335. For the same compound, the composite z-score is 0.156 in test [7]; 0.513 in [9]; 0.723 in test [10]; 0.927 in test [11]; 0.567 in test [12]; 0.162 in [13]. Further, the composite z-score in [14] was 0.474; in test [15], 0.804; in test [17], 0.474; in [18] it was -0.354; in test [19], -0.381; in test [20] it was -0.152. For the same compound, the z-score in test [8] was -1.28 (inactive); in test [16] it was 0.336.

On to `CC(C)(C)OC(=O)CC[C@]1(C(=O)NCc2ccccc2)N=C(c2ccc(OCCCO)cc2)O[C@H]1c1ccccc1N=[N+]=[N-]`, for which the composite z-score in [1] came to 0.782; in test [2] it was 1.69; in test [3] it was 1.02; in [4] it was 0.593; in [5], 1.02; in test [6], 1.36. For the same compound, the composite z-score was 1.35 in test [7]; 1.21 in test [9]; 1.29 in test [10]; -0.0113 in [11]; 1 in [12]; 0.496 in test [13]. Moreover, the composite z-score in test [14] was 0.947; in test [15] it was -0.385; in test [17], 0.478; in test [18], 2.14; in [19], 0.756; in test [20], 0.17. Moreover, the values for the z-score in [8] and in test [16] were -2.19 (inactive) and -0.5, respectively.

With `CC(C)(C)OC(=O)CC[C@@]1(C(=O)NCc2ccccc2)N=C(c2ccc(OCCCO)cc2)O[C@@H]1c1ccccc1CN=[N+]=[N-]`, the composite z-score in [1] is 0.387; in test [2] it was 0.958; in test [3], 1.14; in [4], 0.236; in test [5] it was 1.08; in test [6], 1.06. Further, the composite z-score in test [7] was determined as 0.997; in test [9] it was 1.16; in test [10] it was 1.3; in [11], 0.0887; in test [12], 0.622; in test [13] it was 0.11. Besides, the composite z-score in test [14] is 0.664; in [15] it was -0.179; in test [17], 0.0022; in [18], 1.61; in test [19], 0.605; in [20] it was 0.164. Besides, the z-score in test [8] is 0.014 (inactive); in test [16], -2.28.
